Measured values taken from PubChem BioAssay (NCI).
About 79,000 compounds went through this panel and 15% of them were active in at least one assay; those are over-represented in the sample as a whole. Unmarked numbers belong to inactive results. Active and inactive are the calls of the source. No stated cut-off is given here; in the data, active means growth inhibition above about 70%; inactive means the rest.

Tests used:
[1] = NCI Yeast Anticancer Drug Screen. Data for the rad50 strain (AID 155);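 further: 0% = growth of vehicle-only cultures of the same strain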; settings: S. cerevisiae rad50 strain growth inhibition, hits give high values
Procedure, shortened: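 Cells are treated with compound, grown, and their growth is then scored against vehicle-only cultures of the same repair-deficient yeast strain.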

[2] = NCI Yeast Anticancer Drug Screen. Data for the mec2-1 strain (AID 157); settings: S. cerevisiae mec2-1 strain, hits give high values
Procedure, shortened: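 Cells of the genetically defined mec2-1 yeast strain are incubated with test compound. Inhibition of growth is calculated against vehicle-treated controls.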

[3] = NCI Yeast Anticancer Drug Screen. Data for the sgs1 mgt1 strain (AID 161);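 further: 0% = growth of cultures given vehicle only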; settings: S. cerevisiae sgs1 mgt1 strain, hits give high values
Procedure, shortened: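 Test agents were incubated with a DNA-repair-mutant yeast strain. Growth was then read and compared against vehicle-treated controls.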

[4] = NCI Yeast Anticancer Drug Screen. Data for the cln2 rad14 strain (AID 165);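 further: 0% = growth equal to vehicle treated cultures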; settings: S. cerevisiae cln2 rad14 strain, hits give high values
Procedure, shortened: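 The screen exposed genetically defined yeast (cln2 rad14) to test compounds and scored growth inhibition relative to vehicle-treated controls.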

[5] = NCI Yeast Anticancer Drug Screen. Data for the bub3 strain (AID 167); settings: S. cerevisiae bub3 mutant strain, hits give high values
Procedure, shortened: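 Part of a panel of yeast mutants defective in DNA damage repair or cell cycle regulation. Each strain is grown with compound, and inhibition is calculated relative to solvent-treated cultures.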

[6] = NCI Yeast Anticancer Drug Screen. Data for the mlh1 rad18 strain (AID 175); settings: S. cerevisiae mlh1 rad18 strain growth inhibition, hits give high values
Procedure, shortened: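 Compound-treated yeast growth, normalised to vehicle controls. Strain bears defined DNA repair mutations.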

[7] = at 5.0 µM (retest, dose inferred, filed as 0.5)
[8] = at 50.0 µM (retest, dose inferred, filed as 5.0)

Row | Structure (SMILES) | growth inhibition [1, 7] | growth inhibition [1, 8] | growth inhibition ([1]; at 50.0 µM) | growth inhibition [2, 7] | growth inhibition [2, 8] | growth inhibition ([2]; at 50.0 µM) | growth inhibition [3, 7] | growth inhibition [3, 8] | growth inhibition ([3]; at 50.0 µM) | growth inhibition [4, 7] | growth inhibition [4, 8] | growth inhibition ([4]; at 50.0 µM) | growth inhibition [5, 7] | growth inhibition [5, 8] | growth inhibition ([5]; at 50.0 µM) | growth inhibition [6, 7] | growth inhibition [6, 8] | growth inhibition ([6]; at 50.0 µM)
1 | CCOc1cc2c(OCc3ccccc3)cc3c4cc(OC)c(OC)cc4c[n+](C)c3c2cc1OC | 98% (active) | 99% (active) | 59.6% | 96% (active) | 99% (active) | 46.2% | 97% (active) | 99% (active) | 50.8% | 97% (active) | 99% (active) | 55% | 97% (active) | 99% (active) | 50.3% | 97% (active) | 99% (active) | 50.1%
2 | CCCCCCCCN1C(=O)c2ccccc2S1(=O)=O | -2% | 95% (active) | 22.9% | -4% | 96% (active) | 32.1% | -2% | 94% (active) | 73.8% (active) | -17% | 95% (active) | -27.6% | 25% | 96% (active) | 89.2% (active) | -2% | 95% (active) | 76.2% (active)
3 | COc1ccc(Oc2ccc(C(=O)C(CN(C)C)CN(C)C)cc2)cc1 | -4% | 96% (active) | 84% (active) | -13% | 97% (active) | 87.8% (active) | 11% | 98% (active) | 85.8% (active) | -2% | 95% (active) | 87.8% (active) | -3% | 96% (active) | 85.6% (active) | 0% | 96% (active) | 86.5% (active)
4 | CC(=O)N(C)c1ccc2c(c1)Cc1ccccc1-2 | 2% | 34% | 42.6% | 1% | 21% | 27.4% | 1% | 36% | 42.7% | -2% | 16% | 14.8% | 16% | 86% (active) | 58.3% | -2% | 30% | 23.1%
5 | Nc1nc(N)c(N=O)c(Nc2cccc(Br)c2)n1 | 57% | 98% (active) | 1.15% | 46% | 99% (active) | 13.8% | 70% (active) | 98% (active) | -6.85% | 48% | 98% (active) | 76.7% (active) | 50% | 98% (active) | 56.1% | 64% | 98% (active) | 5.05%
6 | Cc1[nH]c(=O)[nH]c(=O)c1CN(C)Cc1cc(Cl)cc(Cl)c1O | -4% | 70% (active) | 53.1% | -8% | 55% | 26.9% | 0% | 95% (active) | 77.4% (active) | -3% | 43% | 22% | -8% | 46% | 30.1% | -3% | 82% (active) | 77.5% (active)
7 | Cc1ccc(S(=O)(=O)OCCCCOS(=O)(=O)c2ccc(C)cc2)cc1 | 0% | 4% | 76% (active) | -7% | -3% | 26.1% | -6% | 4% | 15.7% | 2% | -5% | 28.4% | -2% | 2% | -17.2% | 2% | 1% | 15.1%
8 | CCOC(=O)C(C(=O)OCC)c1ccc([N+](=O)[O-])o1 | 14% | 82% (active) | 86% (active) | -15% | 96% (active) | 86.4% (active) | 8% | 89% (active) | 89.2% (active) | 6% | 79% (active) | 81.9% (active) | 0% | 94% (active) | 87.9% (active) | 3% | 96% (active) | 82.2% (active)
9 | Cc1cc2nc3c(C)c4ccccc4c(C)n3c2cc1C | 82% (active) | 93% (active) | 80.8% (active) | 69% | 96% (active) | 87.8% (active) | 72% (active) | 50% | 85.3% (active) | 73% (active) | 94% (active) | 83.4% (active) | 75% (active) | 94% (active) | 86.4% (active) | 81% (active) | 95% (active) | 79.3% (active)
10 | CC1=C(C)C(N2CCOCC2)CS(=O)(=O)O1 (configuration not stated) | 4% | 0% | 6.15% | 1% | -3% | -14.4% | 5% | 0% | -2.3% | 3% | -1% | 16.4% | -2% | -1% | 1.35% | 19% | 17% | -3.95%
11 | Cc1ccc(SCN2CCCCC2)cc1 (tested in a mixture with another compound) | 21% | 29% | 62% | 1% | 2% | 12.6% | 23% | 22% | 35.9% | -10% | 18% | 0.35% | -9% | 4% | 1.2% | 20% | 44% | 75.2% (active)
12 | CC(C)(CC#N)c1cc(CC(C)(C)c2cc(CC(C)(C)c3cc(CC(C)(C)C4(C)OCCO4)no3)no2)no1 | -2% | 2% | 16.8% | -4% | -2% | 2.6% | -2% | 6% | -17.4% | 1% | -4% | 0.5% | -3% | 0% | -1.9% | -2% | -8% | 12.8%
13 | Cc1cc(N(CCOS(C)(=O)=O)CCOS(C)(=O)=O)ccc1C=Nc1ccccc1C(=O)O | 7% | 76% (active) | 83.5% (active) | 15% | 66% | 74.3% (active) | 4% | 62% | 79.8% (active) | 4% | 57% | 68.2% | -2% | 31% | 38.5% | 28% | 91% (active) | 95.1% (active)
14 | O=C(CNc1ccc(Cl)cc1)Nn1c(-c2ccccc2)nc2ccccc2c1=O | 8% | 29% | 64.7% | -9% | 42% | 56.6% | 10% | 30% | 79% (active) | 11% | 32% | 45.2% | -7% | 31% | 62.1% | 4% | 51% | 81.3% (active)
15 | O=C1CSC(=Nc2ccc(F)cc2F)N1Cc1cccs1 | 44% | 92% (active) | 80.2% (active) | 36% | 98% (active) | 78.2% (active) | 39% | 98% (active) | 90.5% (active) | 25% | 63% | 50.1% | 41% | 61% | 86.2% (active) | 47% | 98% (active) | 84.6% (active)
16 | CC(=O)c1c(O)ccc2nc3ccccc3nc12 | 11% | 87% (active) | 94% (active) | 20% | 92% (active) | 91.5% (active) | 14% | 89% (active) | 82.6% (active) | 12% | 86% (active) | 82.8% (active) | 22% | 85% (active) | 92% (active) | 39% | 91% (active) | 94.5% (active)
17 | Cc1cccnc1NC(=S)Nc1ccccc1Cl | 2% | 99% (active) | 89.5% (active) | 12% | 99% (active) | 91.3% (active) | 28% | 99% (active) | 93.2% (active) | -12% | 99% (active) | 85.8% (active) | 18% | 95% (active) | 91.8% (active) | 28% | 99% (active) | 89.5% (active)
18 | COC(=O)C1(Cc2ccccc2)Cc2c(C)ccc(C)c2C1=O (configuration not stated) | -4% | 12% | 43.1% | -3% | 16% | 19.2% | 13% | 42% | 61.6% | -1% | 2% | 39.2% | 28% | 62% | 64.2% | -2% | 13% | 70.2% (active)
19 | CCCCCCCCCCCCCC(=O)OCCCC1CCCO1 (configuration not stated) | -2% | -2% | 8.55% | -2% | 2% | -13.8% | -1% | 4% | 13.2% | 7% | 7% | 53.6% | -2% | -3% | 11.3% | 11% | 0% | -38.2%
